Records with an inconclusive call do not appear. The source made the active and inactive calls. Unless noted, how the calls were made is not given here.

Experiment [1] can be described thus: qHTS profiling for inhibitors of Plasmodium falciparum (3D7) proliferation (AID 743322).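 Further: infected erythrocytes exposed to compound for 72 h before lysis; 100% = DMSO vehicle wells and 0% = 0.29 µM artemisinin.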 The settings on record: P. falciparum 3D7 proliferation; at 28.7 µM (top of the series). In short, it runs like this: (§1)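 Parasite DNA was quantified by SYBR Green I fluorescence (ex 485, em 535 nm) after overnight lysis in saponin/Triton buffer at room temperature. Cultures at 0.3% parasitemia and 2.5% hematocrit were first exposed to compound for 72 h at 37 C; signals were normalised to artemisinin (0.29 uM) and vehicle wells.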

The nature of experiment [2]: qHTS profiling for inhibitors of Plasmodium falciparum (DD2) proliferation (AID 743323). The settings on record: lower = more inhibition; at 28.7 µM (top of the series). Summed up:
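Parasite DNA quantified by SYBR Green fluorescence (ex 485, em 535 nm) after saponin/Triton lysis and overnight dark incubation. Cultures: 0.3% parasitemia, 2.5% hematocrit, 72 h, 37 C; data scaled between DMSO and 0.29 uM artemisinin.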

Experiment [3] is described as follows: qHTS profiling for inhibitors of Plasmodium falciparum (HB3) proliferation (AID 743324; active means well fitted curve in the direction sought with a large enough effect; an effect the other way counts as inactive or inconclusive;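 further: 100% = DMSO vehicle wells and 0% = artemisinin-treated control wells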). The settings on record: Plasmodium falciparum HB3 blood-stage proliferation; at 28.7 µM (top of the series). Summed up:
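SYBR Green fluorescence (485 ex/535 em) of lysed cultures, incubated overnight at room temperature in the dark, quantifies parasite DNA. Infected erythrocytes at 0.3% parasitemia and 2.5% hematocrit were exposed 72 h; values normalized to DMSO and 0.29 uM artemisinin controls.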

Experiment [4] can be described thus: qHTS profiling of the MIPE4 collection as inhibitors of Plasmodium falciparum (3D7) proliferation (AID 743344).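 Further: scaled between DMSO vehicle wells and 0.29 µM artemisinin as full inhibition.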 The settings on record: P. falciparum 3D7 in erythrocytes, SYBR Green DNA fluorescence, 72 h; at 28.5 µM (top of the series) unless noted. In short, it runs like this:
as §1

Experiment [5] can be described thus: qHTS profiling of the MIPE4 collection as inhibitors of Plasmodium falciparum (DD2) proliferation (AID 743345). The note with it: P. falciparum Dd2 in erythrocytes, SYBR Green DNA, 72 h; at 28.5 µM (top of the series) unless noted. Summed up: as §1
Experiment [6] can be described thus: qHTS profiling of the MIPE4 collection as inhibitors of Plasmodium falciparum (DD2) proliferation (Rep 2) (AID 743346). The settings on record: P. falciparum Dd2 in erythrocytes, SYBR Green DNA, 72 h; at 28.5 µM (top of the series) unless noted. Summed up: as §1
The nature of experiment [7]: qHTS profiling of the MIPE4 collection as inhibitors of Plasmodium falciparum (HB3) proliferation (AID 743347).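 Further: plate controls were DMSO vehicle wells for no effect and artemisinin wells for full effect.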 The note with it: P. falciparum HB3 in erythrocytes, SYBR Green DNA, 72 h; at 28.5 µM (top of the series) unless noted. In short, it runs like this:
as §1

Experiment [8] in a line: High-throughput drug toxicity screening in the BPDCN cell line Gen2.2 (AID 1224824).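 Further: cells exposed to compounds for 48 h before reading.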 The note with it: Gen2.2 BPDCN cells; at 45.8 µM (top of the series) unless noted. In short, it runs like this:
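Seed 500 exponentially growing Gen2.2 cells/well; add compounds by pin tool; incubate 48 h, 37 °C, 5% CO2; add CellTiter-Glo, 15 min RT; read luminescence. % activity vs DMSO (100%) and bortezomib (0%).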

The nature of experiment [9]: High-throughput drug toxicity screening in the BPDCN cell line Cal-1 (AID 1224825). The note with it: Cal-1 BPDCN cell viability, qHTS; at 45.8 µM (top of the series) unless noted. Summed up:
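CellTiter-Glo luminescence after 48 h compound exposure; percent activity scaled with DMSO as 100% and bortezomib (9.2 uM final) as 0%. Cal-1 cells seeded at 500/well in RPMI, 10% FBS, no phenol red.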

Experiment [10] is described as follows: qHTS assay for measurement of the activity of small molecule inhibitors on Zika virus induced Caspase-3 activity in human iPSC derived neural progenitor cells (hNPCs) (AID 1224857; active means well fitted curve in the direction sought with a large enough effect; an effect the other way counts as inactive or inconclusive; further: nearly all actives have a fitted effect of over 65% in size; further: potency means the concentration at half of the fitted maximal effect). Summed up: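 Zika virus (2 FFU/cell) infection of human iPSC-derived NPCs, 6 h, following 1 h compound preincubation. Read-out: Caspase-Glo 3/7 luminescence.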
Experiment [11] in a line: qHTS Screen of the MIPE 4.0 Collection Against Ewings Sarcoma (RDES) (AID 1259252; active means well fitted curve in the direction sought with a large enough effect; an effect the other way counts as inactive or inconclusive; further: nearly all actives have a fitted effect of over 35% in size; further: potency means the concentration at half of the fitted maximal effect). In short, it runs like this:
(§2)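 Log-phase cells in RPMI with 5% FBS attached for 4 h, then received compounds as a titration for 48 h at 37C, 5% CO2. Viability was read by CellTiter-Glo luminescence and normalized to DMSO and no-cell wells.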

A short description of experiment [12]: qHTS Screen of the MIPE 4.0 Collection Against Ewings Sarcoma (TC71) (AID 1259253; active means well fitted curve in the direction sought with a large enough effect; an effect the other way counts as inactive or inconclusive; further: nearly all actives have a fitted effect of over 40% in size; further: potency means the concentration at half of the fitted maximal effect). In short, it runs like this: as §2
Experiment [13] is described as follows: qHTS Screen of the MIPE 4.0 Collection Against Ewings Sarcoma (EW8) (AID 1259255; active means well fitted curve in the direction sought with a large enough effect; an effect the other way counts as inactive or inconclusive; further: nearly all actives have a fitted effect of over 35% in size; further: potency means the concentration at half of the fitted maximal effect;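 on viability: 100% = DMSO-treated cells and 0% = medium-only wells without cells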). Summed up: as §2
Experiment [14] can be described thus: qHTS Screen of the MIPE 4.0 Collection Against Ewings Sarcoma (TC32) (AID 1259256; active means well fitted curve in the direction sought with a large enough effect; an effect the other way counts as inactive or inconclusive; further: nearly all actives have a fitted effect of over 45% in size; further: potency means the concentration at half of the fitted maximal effect). In short, it runs like this:
as §2

Experiment [15] can be described thus: Identifying Small Molecule Inhibitors of Pancreatic Cancer Stem Cells (A2780, Spheroid) (AID 1259357; active means well fitted curve in the direction sought with a large enough effect; an effect the other way counts as inactive or inconclusive;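 further: spheroids pre-formed over 14 days in stem cell medium on hydrogel; potency means the concentration at half of the fitted maximal effect; compound exposure lasted 48 h before the ATP luminescence read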). The settings on record: Potency: A2780 spheroid viability. In short, it runs like this: (§3)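 Spheroids grown 14 days in stem cell media on hydrogel-coated nonadherent plates; 2D lines seeded directly. Compounds added after 4 h attachment, 48 h at 37C, 5% CO2; CellTiter-Glo luminescence normalized to DMSO (no inhibition) and no-cell wells (full inhibition).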

Experiment [16] is described as follows: Identifying Small Molecule Inhibitors of Pancreatic Cancer Stem Cells (Panc1, Spheroid) (AID 1259359; active means well fitted curve in the direction sought with a large enough effect; an effect the other way counts as inactive or inconclusive;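 further: potency means the concentration at half of the fitted maximal effect; compound exposure lasted 48 h before reading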). The settings on record: Panc1 spheroid cancer stem cell viability. In short, it runs like this:
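Spheroids grown 14 days in stem cell media on nonadherent hydrogel before screening; cells attached 4 h, then compound exposure 48 h at 37C, 5% CO2. CellTiter-Glo luminescence normalized to DMSO (no inhibition) and no-cell wells (full inhibition).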

A short description of experiment [17]: Identifying Small Molecule Inhibitors of Pancreatic Cancer Stem Cells (SN12C, Spheroid) (AID 1259360; active means well fitted curve in the direction sought with a large enough effect; an effect the other way counts as inactive or inconclusive; further: potency means the concentration at half of the fitted maximal effect). The note with it: Potency: SN12C spheroid viability. In short, it runs like this:
as §3

As to `O=C1C(Cl)=C(NCCN2CCOCC2)C(=O)c2ncccc21`, the remaining parasite growth % (stronger effect = lower value) in [1] amounted to 34.6%. The activity, percent of control in experiment [2] is 17.3%. The remaining proliferation (% of control), lower = more inhibition in [3] was determined as 26.6%. In experiment [4], this compound had a parasite growth, % of DMSO control of 15.2%. In addition, in experiment [5], the parasite growth remaining, % of DMSO control (lower = more inhibition) turned out to be 18%. For the same compound, the parasite growth, % of control (lower = inhibition) in [6] is 16%. The compound also had a growth, % of control in [7] of 10.3%. In addition, the cell viability, % of control (lower = more cytotoxic) in experiment [8] was 2.36%. For the same compound, the viability (% of control) in experiment [9] was determined as 0.784%. For the same compound, the Potency in experiment [10] was 2.35 µM (active); in experiment [11] it was 8.33 µM (active); in experiment [12] it was 6.62 µM (active); in experiment [13] it was 3.72 µM (active); in [14] it was 2.64 µM (active); in [15] it was 9.35 µM (active). For the same compound, the Potency in experiment [16] was 3.72 µM (active); in experiment [17], 14.8 µM (active).

On to `COC1CCC(N(C(=O)C2CCC(C)CC2)c2cc(C3=CCCCC3)sc2C(=O)O)CC1` (centres undefined), for which the cell viability, % of control (lower = more cytotoxic) in [8] stood at 66.7%. The compound further returned a viability (% of control) in experiment [9] of 89.2%. For the same compound, the Potency result in experiment [10] and in experiment [14] was “inactive” each time. The Potency in experiment [12] was 20.9 µM (active).

In experiment [4], `NC(=O)c1ccc2nc(-c3ccc(Oc4ccc(Cl)cc4)cc3)[nH]c2c1` displayed a parasite growth, % of DMSO control of 48.1%. In experiment [5], the parasite growth remaining, % of DMSO control (lower = more inhibition) is 76.9%. In addition, in experiment [6], the parasite growth, % of control (lower = inhibition) came out at 61.3%. In experiment [7], the growth, % of control turned out to be 83.4%. The cell viability, % of control (lower = more cytotoxic) in experiment [8] amounted to 59.5%. In addition, the viability (% of control) in experiment [9] was 38%. Also, the Potency result in experiment [10] was “inactive”. The Potency in experiment [12] is 0.526 µM (active).

Consider `CCc1ccc(C=C2SC(=S)NC2=O)cc1`, for which the parasite growth, % of DMSO control in experiment [4] stood at 77.1%. In experiment [5], this compound came in with a parasite growth remaining, % of DMSO control (lower = more inhibition) of 93.8%. The parasite growth, % of control (lower = inhibition) in [6] turned out to be 115%. Also, in [7], the growth, % of control was determined as 87.9%. The cell viability, % of control (lower = more cytotoxic) in [8] is 159%. The viability (% of control) in experiment [9] turned out to be 83.2%. The Potency in [10] was 20.9 µM (active). Moreover, the Potency entry in [11], in experiment [12], in experiment [13] and in experiment [14] was “inactive” throughout.

In experiment [4], `O=C1Nc2ccc(Cl)cc2C(C#CC2CC2)(C(F)(F)F)O1` (centres undefined) returned a parasite growth, % of DMSO control of 40.8%. For the same compound, the parasite growth remaining, % of DMSO control (lower = more inhibition) in experiment [5] was 76%. Moreover, the parasite growth, % of control (lower = inhibition) in experiment [6] is 57.2%. The same compound yielded a growth, % of control in [7] of 63%. Moreover, the cell viability, % of control (lower = more cytotoxic) in experiment [8] came to 75.6%. In [9], the viability (% of control) is 56.5%. Also, the Potency entry in experiment [10] was “inactive”. Besides, the Potency in experiment [13] is 26.4 µM (active).

With `CCNc1cc(NC2CCC(O)CC2)nc(Nc2ccc3c(ccn3Cc3ccccc3)c2)n1` (centres undefined), in [4], the parasite growth, % of DMSO control was determined as 4.9%. For the same compound, in [5], the parasite growth remaining, % of DMSO control (lower = more inhibition) stood at 6.69%. Moreover, in [6], the parasite growth, % of control (lower = inhibition) turned out to be 15.2%. In experiment [7], this compound came in with a growth, % of control of 9.27%. In [8], the cell viability, % of control (lower = more cytotoxic) is 21.8%. Besides, the viability (% of control) in [9] was found to be 2.13%. Further, in experiment [10], the Potency entry was “inactive”. The Potency in experiment [14] is 23.5 µM (active).

The compound `O=c1cc(-c2ccccc2)oc2cc(O)cc(O)c12` showed a parasite growth, % of DMSO control in experiment [4] of 48.1%. This compound also showed a parasite growth remaining, % of DMSO control (lower = more inhibition) in experiment [5] of 89.3%. In experiment [6], the parasite growth, % of control (lower = inhibition) worked out at 49.8%. Besides, the growth, % of control in [7] was 43.5%. Besides, the cell viability, % of control (lower = more cytotoxic) in experiment [8] is 45.9%. For the same compound, the viability (% of control) in experiment [9] was 52.1%. In addition, the Potency in [10] was 20.9 µM (active). Also, the Potency result in [14] was “inactive”.

Turning to `CCc1ccc(OCc2ccccc2C(=O)Nc2ccc3nc(C)cc(N)c3c2)cc1`, the remaining parasite growth % (stronger effect = lower value) in experiment [1] was -0.867%. Further, the activity, percent of control in experiment [2] was 0.0556%. In addition, the remaining proliferation (% of control), lower = more inhibition in experiment [3] was 0.0187%. In experiment [4], this compound yielded a parasite growth, % of DMSO control of 5.35%. Further, the parasite growth remaining, % of DMSO control (lower = more inhibition) in experiment [5] was 6.22%. Moreover, the parasite growth, % of control (lower = inhibition) in [6] turned out to be 24.8%. Moreover, the growth, % of control in experiment [7] amounted to 10%. The cell viability, % of control (lower = more cytotoxic) in [8] was determined as 7.97%. This compound also showed a viability (% of control) in experiment [9] of 4.73%. Besides, the Potency result in [10] was “inactive”. The Potency in experiment [11] is 9.35 µM (active); in experiment [12] it was 7.43 µM (active); in experiment [13], 7.43 µM (active); in experiment [14], 9.35 µM (active).
